The full list was thinned out, with hits kept by preference.
RBX1-CUL1 inh: inhibitors of human ROC1-CUL1 ubiquitin ligase activity; E3 ubiquitin-protein ligase RBX1 (Homo sapiens) + Cullin-1 (Homo sapiens), P62877+Q13616; in vitro K48 di-Ub FRET, acceptor:donor ratio, 45 min; inhibition, % at 10 µM; 140,000 tested, 0.6% active; AID 1347404, 2020; in the data active = inhibition above about 25%
Starred values were filed as active, the others as inactive.

COC(=O)NC(=O)c1cn(C)c(=O)[nH]c1=O was read as RBX1-CUL1 inh 2.
`COc1cc(/C=C2\SC(=O)N(c3ccc(Cl)cc3)C2=O)c(Br)cc1OCC(=O)O` gave RBX1-CUL1 inh 41*.
`COc1ccc(NC2CCCN(C(=O)c3cn4ccsc4n3)C2)cc1` (configuration not stated) gave RBX1-CUL1 inh 9.
CCN=C1CC=CC=C(C(=O)/C=C/c2ccc(Cl)cc2Cl)C1=O was read as RBX1-CUL1 inh 4.
`CCOc1cc(/C=C2/C(=O)N(c3cccc(C(F)(F)F)c3)N=C2C)ccc1OCc1ccccc1` gave RBX1-CUL1 inh 8.
Screening COc1cc(/C=C2\C(=O)NN(c3ccc(C)cc3)C2=O)cc([N+](=O)[O-])c1O returned RBX1-CUL1 inh 6.
For O=C(Cn1nnc2ccccc21)NNC(=S)Nc1cccc(C(F)(F)F)c1 the results were RBX1-CUL1 inh 4.
`Cc1ccc(-c2ccccc2)n1-c1ccc(Cl)c(C(=O)O)c1` gave RBX1-CUL1 inh 1.
Screening COc1cc(Br)cc(/C=C2\C(=O)NN(c3ccc(C)c(Cl)c3)C2=O)c1O returned RBX1-CUL1 inh 43*.
`c1cc(-c2cccs2)cc(-c2cccs2)c1` gave RBX1-CUL1 inh 1.
Screening CSc1ncc2ccc(=O)n(C(C)C)c2n1 returned RBX1-CUL1 inh 7.
`CCOC(=O)c1c2c(n(CC(=O)c3ccc(Br)cc3)c1C)C(=O)C(=O)c1ccccc1-2` gave RBX1-CUL1 inh -3.
`Cc1ccc(-c2[nH]nc3c2C(c2ccc(O)c(O)c2)C(C#N)C(=N)O3)cc1` (configuration not stated) gave RBX1-CUL1 inh 35*.
COc1ccc(C(=O)CC2(O)C(=O)N(Cc3ccc(Cl)cc3)c3ccccc32)cc1OC (configuration not stated) was read as RBX1-CUL1 inh 11.
For CC(C)=NNc1nc2ccccc2nc1SCCO the results were RBX1-CUL1 inh 10.
Screening Cc1ccc(CCC(=O)N2CCC(Cn3cc(CO)nn3)CC2)cc1C returned RBX1-CUL1 inh 0.
For O=C1/C(=C/c2cccc(Cl)c2Cl)SC(=S)N1c1cccc(Cl)c1 the results were RBX1-CUL1 inh -9.
`Cn1nc(-c2ccccc2)c2cccc-2c1-c1ccccc1` gave RBX1-CUL1 inh -7.
Screening CCc1ccc(N2NC(=O)/C(=C/c3ccc(-c4ccc(S(=O)(=O)Nc5nccs5)cc4)o3)C2=O)cc1 returned RBX1-CUL1 inh 93*.
`COC(=O)C1C2(C)N=c3s/c(=C\c4cc(Cl)cc(Cl)c4O)c(=O)n3C3c4ccccc4OC312` (configuration not stated) gave RBX1-CUL1 inh 41*.
CCc1cc2c(cc1OC(C)=O)C(=O)c1ccccc1C2=O was read as RBX1-CUL1 inh 10.
O=C(O)c1ccc(/C=C2\SC(=S)N(NC(=O)c3ccccc3)C2=O)cc1 was read as RBX1-CUL1 inh -2.
`O=S(=O)(Nc1cccnc1Cl)c1ccccc1` gave RBX1-CUL1 inh 6.
`Cc1ccc(NC(=O)c2ccc3c(c2)C(=O)N(CC(C)C)C3=O)c(C(=O)O)c1` gave RBX1-CUL1 inh 12.
For O=C1NN(c2ccccc2)C(=O)/C1=C/c1ccccc1 the results were RBX1-CUL1 inh 5.
`Cc1ccc(C(=O)O)cc1-c1ccc(/C=C2\SC(=O)N(Cc3ccc(F)cc3)C2=O)o1` gave RBX1-CUL1 inh -5.
For Cc1ccc(S(=O)(=O)C(F)F)cc1 the results were RBX1-CUL1 inh 9.
For CC1=NN(c2ccccc2)C(=O)/C1=C/c1ccccc1OCc1ccccc1C the results were RBX1-CUL1 inh 3.
For CN(C)c1ncc2c(n1)CCCC2NC(=O)c1cc2cc(F)ccc2[nH]1 (configuration not stated) the results were RBX1-CUL1 inh 11.
Cc1cccc(-c2nc3cc(NC(=O)c4ccc([N+](=O)[O-])c(C)c4)ccc3o2)c1 was read as RBX1-CUL1 inh -8.
Screening O=C1NN(c2ccccc2)C(=O)/C1=C/c1cccc(OCCCOc2ccc(Cl)cc2)c1 returned RBX1-CUL1 inh 5.
Screening N#Cc1c(-c2ccccc2)c(-c2ccccc2)n(Cc2ccco2)c1NC(=O)c1cccs1 returned RBX1-CUL1 inh -3.
Screening COc1ccc(/C=C2\C(=O)NN(c3ccc(F)cc3)C2=O)cc1 returned RBX1-CUL1 inh -4.
For CCOC(=O)COc1cc(Br)c(/C=C2/SC(=O)N(CC)C2=O)cc1OC the results were RBX1-CUL1 inh -7.
Cc1c(N=NC2C(=O)N(c3ccccc3)N=C2N)c(=O)n(-c2ccccc2)n1C (configuration not stated) was read as RBX1-CUL1 inh -5.
CCOc1cccc(CNCCNC(=O)c2nonc2N)c1 was read as RBX1-CUL1 inh -1.
For O=C(O)c1cccc(-c2ccc(/C=c3/sc4n(c3=O)C(c3cccc(F)c3)C3=C(N=4)c4ccccc4CC3)o2)c1 (configuration not stated) the results were RBX1-CUL1 inh 73*.
O=C1NN(c2ccc(I)cc2)C(=O)/C1=C\c1cc(Br)ccc1O was read as RBX1-CUL1 inh 29*.
For Cc1ccc(C2=CSC3=NN=C(c4ccccc4)C(c4ccccc4)N23)cc1 (configuration not stated) the results were RBX1-CUL1 inh 2.
For Cc1ccc(Cl)cc1N1CCN(S(=O)(=O)c2ccc(-c3cnc(C4CC4)o3)cc2)CC1 the results were RBX1-CUL1 inh -4.
Cc1ccc(-c2ccccc2)n1-c1cccc(C(=O)O)c1 was read as RBX1-CUL1 inh -4.
`CC(C)(C)c1ccc(C(=O)Oc2ccc3c(-c4ccccc4C(=O)O)c4ccc(=O)cc-4oc3c2)cc1` gave RBX1-CUL1 inh 33*.
`O=C1C2CCCCC2C(=O)N1CCc1c[nH]c2ccccc12` (configuration not stated) gave RBX1-CUL1 inh -3.
Screening Cn1c(=O)n(C)c2cc(/C=C3/SC(=O)N(CC(=O)N4CCOCC4)C3=O)ccc21 returned RBX1-CUL1 inh 3.
For O=C(CCC(F)(F)F)NC1CC(=O)N(C2CCCCCC2)C1 (configuration not stated) the results were RBX1-CUL1 inh 5.
For Cc1ccc(N2NC(=O)/C(=C/c3ccc(-c4ccc(S(=O)(=O)Nc5nccs5)cc4)o3)C2=O)cc1C the results were RBX1-CUL1 inh 85*.
Cc1cc(C)n2nc(C(=O)N3CCC4(CCCN(CC(C)(C)C)C4)C3)cc2n1 (configuration not stated) was read as RBX1-CUL1 inh 29*.
Screening COc1cc(/C=C2\C(=O)NN(c3ccc(Cl)c(Cl)c3)C2=O)cc(Br)c1O returned RBX1-CUL1 inh 7.
Screening CSc1ccc(C(=O)/C=C/c2ccccc2)cc1 returned RBX1-CUL1 inh 3.
Screening O=C(Nc1nccs1)C(Sc1ccccc1)c1ccccc1 (configuration not stated) returned RBX1-CUL1 inh -6.
For CCN=C1CC=C(Br)C=C(C(=O)/C=C/c2ccc(F)cc2)C1=O the results were RBX1-CUL1 inh 27*.
For COC(OC)C1Nc2ccccc2C(=O)N1c1ccccc1 (configuration not stated) the results were RBX1-CUL1 inh -12.
`CCOC(=O)c1cc(-c2ccc(OC)c(S(=O)(=O)N3CCN(c4ccccc4)CC3)c2)on1` gave RBX1-CUL1 inh -5.
For CC(C)OC(=O)c1ccc(Cn2nnc3sc4c(c3c2=O)CCCC4)cc1 the results were RBX1-CUL1 inh 44*.
Screening CCN1C(=O)c2ccccc2Sc2ccc(NC(=O)Nc3ccccc3OC)cc21 returned RBX1-CUL1 inh 1.
For COc1ccc(C(=O)N2CCC(C(Cc3ccccc3)N(C)C(=O)c3cc(C)nn3C)CC2)cc1F (configuration not stated) the results were RBX1-CUL1 inh 6.
For O=C(O)CN1C(=O)/C(=C\c2cc(Cl)cc(Br)c2O)SC1=S the results were RBX1-CUL1 inh 81*.
COc1ccc(NC(=O)CN(C)S(=O)(=O)c2ccc3c(c2)CCCN3C(C)=O)cc1 was read as RBX1-CUL1 inh -8.
